Records with an inconclusive call do not appear. The source made the active and inactive calls. How the source made its calls, unless noted: active means hit-call score of the fitted dose curve at least 0.9, where 1 is the maximum; inactive means score below 0.9.
Key:
[1] = CCTE_Shafer_MEA_dev_firing_rate_mean: CCTE's Neural Network Formation Assay for Mean Firing Rate, Shafer Lab (AID 2284031)
Summary of the method: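 Spike frequency (spikes/recording length, averaged over active electrodes) was recorded on days 5, 7, 9 and 12 and collapsed to AUC; rat cortical cultures received compound continuously over 12 days of network development.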

[2] = CCTE_Shafer_MEA_dev_active_electrodes_number: CCTE's Neural Network Formation Assay for Number of Active Electrodes, Shafer Lab (AID 2284040; active means hit-call score of the fitted dose curve at least 0.9, where 1 is the maximum)
Summary of the method: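 Counts electrodes per well firing at least 5 spikes/min, recorded on days 5, 7, 9 and 12 in rat cortical cultures dosed continuously from plating (treatment refreshed DIV 5, 9). Value is the area under the curve over recordings, fitted downward relative to DMSO.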

[3] = CCTE_Shafer_MEA_dev_burst_rate: CCTE's Neural Network Formation Assay for Burst Rate, Shafer Lab (AID 2284042)
Summary of the method: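 Cells plated, treated day 0; recorded DIV 5, 7, 9, 12; fed and re-treated DIV 5, 9. Endpoint: bursts per recording time, active-electrode well mean, trapezoidal AUC, fitted in decreasing direction against DMSO baseline.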

[4] = CCTE_Shafer_MEA_dev_bursting_electrodes_number: CCTE's Neural Network Formation Assay for Number of Bursting Electrodes, Shafer Lab (AID 2284043; active means hit-call score of the fitted dose curve at least 0.9, where 1 is the maximum)
Summary of the method: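 Rat cortical primary neurons, 48-well MEA, 16 electrodes/well; dosing DIV 0–12, re-dosed with full media change DIV 5, 9. Recordings DIV 5/7/9/12, AxIS adaptive spike detector; bursting electrode = ≥1 burst/2 min. AUC across days; loss of signal vs DMSO.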

[5] = CCTE_Shafer_MEA_dev_burst_duration_mean: CCTE's Neural Network Formation Assay for Mean Burst Duration, Shafer Lab (AID 2284045)
Summary of the method: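 Rat cortical cultures, 1.5 x 10^5 cells/well with laminin drop; continuous dosing days 0–12, media plus treatment refreshed DIV 5, 9. AxIS adaptive spike detection; mean single-electrode burst duration, AUC over four recordings, negative direction vs DMSO.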

[6] = CCTE_Shafer_MEA_dev_inter_network_spike_interval_mean: CCTE's Neural Network Formation Assay for Mean Inter-network Spike Interval, Shafer Lab (AID 2284047)
Summary of the method: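 Rat cortical cultures, 1.5 x 10^5 cells/well on 48-well MEA plates; continuous exposure days 0–12, medium and compound refreshed DIV 5, 9. Mean time between consecutive network-spike peaks; AUC across DIV 5/7/9/12; DMSO baseline, negative fitting direction.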

[7] = CCTE_Shafer_MEA_dev_network_spike_number: CCTE's Neural Network Formation Assay for Number of Network Spikes, Shafer Lab (AID 2284048);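 further: synchronized bursts across electrodes counted on days 5 7 9 12 and integrated as AUC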
Summary of the method: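 Rat cortical primary cultures on 48-well MEA (16 electrodes/well); continuous exposure DIV 0–12, full medium and treatment exchange DIV 5, 9. Readout: network spike count, AxIS adaptive detection, recordings DIV 5/7/9/12 collapsed to AUC; loss-of-signal fit, DMSO baseline.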

[8] = CCTE_Shafer_MEA_dev_network_spike_peak: CCTE's Neural Network Formation Assay for Mean Number of Electrodes in Network Spike, Shafer Lab (AID 2284049)
Summary of the method: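 Network-spike peak electrode count from recordings on days 5, 7, 9 and 12 was combined as trapezoidal area under the curve. Rat cortical cultures were treated continuously from plating, with compound renewed at each feed (DIV 5, 9); fits versus DMSO.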

[9] = CCTE_Shafer_MEA_dev_spike_duration_mean: CCTE's Neural Network Formation Assay for Mean Spike Duration, Shafer Lab (AID 2284051);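 further: mean network spike duration pooled as area under curve over DIV 5 to 12 recordings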
Summary of the method: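 Readout is the average length of network spikes, clustered firing across electrodes, summed over DIV 5, 7, 9 and 12 as area under the curve. Neurons from rat cortex developed networks on MEA plates under continuous 12-day exposure.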

[10] = CCTE_Shafer_MEA_dev_network_spike_duration_std: CCTE's Neural Network Formation Assay for Standard Deviation of Network Spike Duration, Shafer Lab (AID 2284052);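 further: area under curve of spike duration SD across recording days 5 to 12; hits are decreases in network spike duration SD versus DMSO vehicle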
Summary of the method: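 Read-out is the trapezoidal area-under-the-curve across recordings made on days 5, 7, 9 and 12, fitted in the negative direction against DMSO baseline. Neurons were primary rat cortical cells treated from day 0, with treatment renewed at each feed.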

[11] = CCTE_Shafer_MEA_dev_per_network_spike_spike_number_mean: CCTE's Neural Network Formation Assay for Mean Number of Spikes in a Network Spike, Shafer Lab (AID 2284053)
Summary of the method: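 Continuous twelve-day exposure of developing rat cortical networks grown over 16 microelectrodes per well; spontaneous firing is captured at four time points, and the per-network-spike spike number is integrated over development by trapezoidal AUC.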

[12] = CCTE_Shafer_MEA_dev_per_network_spike_spike_percent: CCTE's Neural Network Formation Assay for Percent of Spikes in a Network Spike, Shafer Lab (AID 2284054)
Summary of the method: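 Read-out: percent of spikes falling in a 0.05 s window at network-spike peak, from spontaneous MEA recordings on days 5, 7, 9 and 12; trapezoidal AUC; loss of signal versus DMSO. Rat cortical cultures, compound present throughout.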

[13] = CCTE_Shafer_MEA_dev_LDH: CCTE's Lactate Dehydrogenase Assay for Cytotoxicity in the Neural Network Formation Assay, Shafer Lab (AID 2284068; active means hit-call score of the fitted dose curve at least 0.9, where 1 is the maximum;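 further: exposure for twelve days from plating with re-dosing on DIV 5 and 9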)
Summary of the method: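 Cytotoxicity companion to network-formation recordings: rat cortical neurons received compound over 12 days of development, re-dosed at DIV 5 and 9 feeds. Viability was inferred from LDH enzyme activity relative to DMSO.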

[14] = CCTE_Shafer_MEA_dev_AB: CCTE's Alamar Blue Assay for Cytotoxicity in the Neural Network Formation Assay, Shafer Lab (AID 2284083; active means hit-call score of the fitted dose curve at least 0.9, where 1 is the maximum;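 further: resazurin reduction fluorescence as viability of cultured neurons; twelve days of exposure from plating with re-dosing on DIV 5 and 9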)
Summary of the method: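 Fluorescent resazurin reduction serves as the viability read-out, with DMSO as negative control and baseline. Cells were primary rat cortical neurons grown on MEA plates and dosed from day 0 to day 12, treatment renewed on DIV 5 and 9.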

[15] = CCTE_Shafer_MEA_dev_mutual_information_norm: CCTE's Neural Network Formation Assay for Mutual Information Normalization, Shafer Lab (AID 2284091)
Summary of the method: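 Neurons from rat cortex were seeded at 1.5 x 10^5 cells/well onto PEI-coated MEAs in a laminin drop, then exposed to compound from day 0 for twelve days. Network recordings on four days gave mutual information, summarised by AUC relative to DMSO.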

[16] = CCTE_Shafer_MEA_dev_correlation_coefficient_mean: CCTE's Neural Network Formation Assay for Mean Correlation Coefficient, Shafer Lab (AID 2284093)
Summary of the method: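 Read-out: well-mean correlation coefficient of spike trains between electrode pairs, collapsed over four recording days as trapezoidal area-under-the-curve. Developing rat cortical neuron networks grown on MEAs received test chemical continuously from plating.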

[17] = UKN2_HCS_IMR90_neural_migration: University of Konstanz (UKN) Leist Lab Neural Crest Cell Migration Assay in human induced IMR90 Pluripotent Stem Cells (UKN2) (AID 2284204); details: actives raise or lower the signal
Summary of the method: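 Stopper-exclusion migration (cMINC), human iPSC-derived neural crest cells; N2-S + EGF/FGF; compound added 24 h post-stopper removal, 24 h exposure. Readout: calcein-AM/Hoechst 30 min, HCS fluorescence imaging; bidirectional fitting, DMSO baseline.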

[18] = IUF_NPC1b_proliferation_BrdU_72hr: Leibniz Research Institute for Environmental Medicine (IUF) 72-hour Neural Progenitor Cell Bromodeoxyuridine (BrdU) Proliferation Assay (NPC1b) (AID 2284207)
Summary of the method: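 Luminescent BrdU ELISA measured DNA synthesis during the last 16 h of a 72 h exposure of primary human neural progenitor spheres grown with EGF and FGF. Signal was fitted relative to DMSO controls.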

[19] = IUF_NPC1a_proliferation_area_72hr: Leibniz Research Institute for Environmental Medicine (IUF) 72-hour Neural Progenitor Cell Proliferation Area Assay (NPC1a) (AID 2284208)
Summary of the method: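 hNPC spheres (human fetal cortex, GW 16-19), one per poly-Hema U-bottom well; EGF+FGF medium; dosed day 0, no re-dosing; 72 h, 37C, 5% CO2; phase-contrast sphere area; DMSO = baseline; minus-GF = positive ctrl.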

[20] = IUF_NPC1_viability_72hr: Viability Assessment at 72 hours in the Leibniz Research Institute for Environmental Medicine (IUF) Neural Progenitor Cell Proliferation Assay (NPC1) (AID 2284209)
Summary of the method: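 Viability was measured by resazurin-to-resorufin fluorescence (alamar blue) after 72 h of continuous exposure without compound renewal. Each well held one hNPC sphere (gestational week 16-19 fetal cortex, 0.25-0.35 mm) cultured in EGF/FGF proliferation medium at 37C and pH 7.2-7.6.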

[21] = CCTE_Mundy_HCI_Cortical_Synap_Neur_Matur_NeuriteSpotCountPerNeuriteLength: CCTE's Synaptogenesis and Neurite Maturation Assay in rat cortical cells for Neurite Spot Count per Neurite Length, Mundy Lab (AID 2284210)
Summary of the method: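 Read-out: synaptophysin puncta counted along MAP2-stained neurites, normalised to neurite length, by automated high-content imaging. Rat cortical cells; AraC DIV 5; chemical dosing DIV 7; termination DIV 12. DMSO baseline.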

[22] = CCTE_Mundy_HCI_Cortical_Synap_Neur_Matur_BPCount: CCTE's Synaptogenesis and Neurite Maturation Assay in rat cortical cells for Branch Point Count, Mundy Lab (AID 2284211)
Summary of the method: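 HCI read-out of branch points from MAP2/synaptophysin/Hoechst immunofluorescence; rat cortical cultures, AraC DIV 5, dosing DIV 7, fixed DIV 12; fit in positive direction vs DMSO baseline.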

Measured: AC50

CC(=O)[O-].[Tl+]
active: [10] 12.1 µM | [18] 82.1 µM | [19] 76.8 µM | [21] 35.1 µM | [22] 9.92 µM
inactive: all other assays above
